We go through 105 molecules from PubChem BioAssay AID504832 (National Center for Advancing Translational Sciences (NCATS), 2011).

Hit rate of the full screen: of about 310,000 compounds, about 18,000 (5.8%) were called active. A call without a number means that no potency is given here. Not shown: some 22% with an inconclusive outcome. The call rests on the fitted dose curve; in most records, active means well fitted inhibition curve with a large enough effect; inconclusive means small, poorly fitted or top-dose-only effect, or another doubt; inactive means no such curve, though single readings can be large or run the other way. The sample as a whole holds a higher share of actives than the screen did.
Potency means the concentration at half of the fitted maximal effect.

The assay is described as follows: Primary qHTS for delayed death inhibitors of the malarial parasite plastid, 48 hour incubation. The settings on record: P. falciparum luciferase growth in erythrocytes; series mostly up to 28.7 µM. The method, boiled down: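 Read-out is firefly luciferase luminescence from an integrated reporter in P. falciparum, so falling signal marks reduced parasite growth. Infected erythrocytes were at 2% hematocrit and 0.1% parasitemia (final) in Albumax-supplemented RPMI 1640.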
In general terms: In qHTS, concentration-response curves come from the screen itself.
`Cc1ccsc1-c1cc(C(=O)O)c2c(ccc3ccccc32)n1`: the Potency result was “inactive”.

Take `CN(C)CCCNC(=S)N1CCC(c2nc3ccccc3[nH]2)CC1`: the Potency result is “inactive”. With `CC(C)(CNCC(O)c1ccccc1)N1CCOCC1` (stereo not given), the Potency entry was “inactive”. The same measure for `Cn1cc(/C=C/c2nc3ccccc3c(=O)n2-c2cccc([N+](=O)[O-])c2)c2ccccc21`: 10.4 µM (active); for `COc1cccc(CNC(=O)COc2cc(O)c3c(c2)OC(C)(C)CC3=O)c1`: “inactive”; for `CCc1nnc(NS(=O)(=O)c2ccc(N=Cc3c(C)[nH]n(-c4ccc(C)cc4)c3=O)cc2)s1`: “inactive”. Take `CCc1cccc(CC)c1NC(=S)Nc1ccc2cn[nH]c2c1`: the Potency entry is “inactive”. For `COc1ccc(C2(CNC(=O)Cc3ccc(OC)c(OC)c3)CCCC2)cc1`, the Potency result is “inactive”. As for `COc1ccc(S(=O)(=O)N2CCN(C(=O)NC3CCCCC3)CC2)cc1`, the Potency result was “inactive”. For the molecule `CC(=O)CC[C@@H](C)O[C@@H]1OC(C)[C@H](O)CC1O` (stereo not given in full), the Potency entry was “inactive”. The same measure for `COc1ccc(-n2nnnc2SCc2nc(N)nc(N3CCOCC3)n2)cc1`: “inactive”; for `O=C(Cc1ccccc1)NNC(=O)C1CCN(c2ncccn2)CC1`: “inactive”; for `CCOc1cccc(=NC2CCCCC2)c2c(C)[nH]c(C)c12`: 2.33 µM (active). `CC(C)OC(=O)CN1C(=O)C(=O)c2ccccc21`: the Potency is 2.62 µM (active).

For the molecule `CN1CCN(C(=O)C(=O)c2cn(CC(=O)N3CCCC3)c3ccccc23)CC1`, the Potency result is “inactive”.

`O=C(COC(=O)c1cnccn1)Nc1ccc(Cl)cc1C(F)(F)F`: the Potency result was “inactive”. For the molecule `Cc1[nH]c2c(C(=O)N3CCCC(CCC(=O)NCc4ccccc4F)C3)cccc2c1C` (stereo not given), the Potency is 11.7 µM (active). On to `COc1cccc(CNC(=O)C2CCCN(S(=O)(=O)N3CC(C)CC(C)C3)C2)c1` (stereo not given), for which the Potency result is “inactive”. As to `CCNC(=O)c1ccc(OCC(=O)Nc2ccc(F)cc2)c(OC)c1`, the Potency result is “inactive”. For `Cn1nnnc1SCC(=O)N1CCN(Cc2ccccc2)CC1`, the Potency result was “inactive”. As for `CC1CCN(C(=O)c2ccccc2NC(=O)Cc2ccccc2)CC1`, the Potency entry was “inactive”.

Regarding `CN(C)C(=O)c1ccc(NC(=O)c2ccccc2-c2ccccc2)cc1`, the Potency result was “inactive”.

Regarding `O=C(NCCCN1CCOCC1)c1cc(-c2ccccc2F)no1`, the Potency result was “inactive”.

Take `CCN(C(=O)CSc1ncnc2sccc12)c1c(N)n(Cc2ccccc2)c(=O)[nH]c1=O`: the Potency result is “inactive”. Take `Cc1ccc2c(c1)N(CC(=O)N1CCC(O)CC1)C(=O)CO2`: the Potency entry is “inactive”. As for `O=C(Cn1cc(-c2nnnn2-c2ccc(Cl)cc2)c(=O)c2ccccc21)c1ccccc1`, the Potency is 1.65 µM (active). Regarding `O=C(c1cn(-c2ccccc2)nc1-c1cccnc1)N1CCN(S(=O)(=O)c2ccccc2F)CC1`, the Potency is 11.7 µM (active).

`CCc1ccc2nc(N(CCCN(C)C)C(=O)c3ccc4c(c3)OCCO4)sc2c1`: the Potency is 3.29 µM (active). With `Cc1nc(NC(=O)c2cccc(Cl)c2)sc1-c1csc(Nc2cccc(Cl)c2)n1`, the Potency is 8.28 µM (active). With `O=S(=O)(NCCS(=O)(=O)N1CCN(c2ccccc2)CC1)c1ccc(F)cc1`, the Potency entry is “inactive”.

As for `N#C/C=C\Oc1ccc(Cl)cc1N`, the Potency was 7.38 µM (active). The same measure for `Cc1ccsc1C(=O)NC1CCCCC1C` (stereo not given): “inactive”. The same measure for `Oc1c(CN2CCCC2)cc(COCc2ccccc2)c2cccnc12`: 0.657 µM (active). Turning to `CCOc1ccc(NC(=O)CCC(=O)N/N=C/c2ccc([N+](=O)[O-])s2)cc1`, the Potency was 11.7 µM (active). Consider `Cc1ccccc1N(C(=O)CNC(=O)c1cccs1)C(C(=O)NC1CCCC1)c1ccncc1` (stereo not given), for which the Potency result was “inactive”. Take `COC(=O)c1ccc(S(=O)(=O)N2CCc3ccccc3C2)cc1`: the Potency entry was “inactive”. As to `O=C(NCCc1ccccc1)C1CCC(Cn2c(=O)c3ccccc3n(Cc3cccnc3)c2=O)CC1` (stereo not given), the Potency was 11.7 µM (active). For `COc1ccc2c(c1)SC(C)CC2=O` (stereo not given), the Potency result was “inactive”. With `O=c1c2ccccc2cnn1Cc1n[nH]c(=S)n1-c1ccccc1F`, the Potency result was “inactive”.

In the case of `CCOC(=O)c1c(NC(=O)CSc2nnc(C)c(=O)[nH]2)sc2c1CCC2`, the Potency entry was “inactive”. `CC(C)(C)NC(=O)C(c1ccco1)N(Cc1ccc2c(c1)OCO2)C(=O)Cn1nnc2ccccc21` (stereo not given): the Potency is 8.28 µM (active). The same measure for `Cc1ccc(N2C(=O)C3C4C=CC(CC4)C3C2=O)cc1Br` (stereo not given): “inactive”; for `CCCc1cc(=O)oc2c(C)c(OCC(=O)N3CCC(C(=O)O)CC3)ccc12`: “inactive”; for `CN(Cc1ccccc1)S(=O)(=O)c1nnc(NC(=O)c2ccccc2F)s1`: “inactive”.

Take `Cc1cc(C)c(C#N)c(SCC(=O)N(CC(C)C)C2CCS(=O)(=O)C2)n1` (stereo not given): the Potency result was “inactive”. Regarding `CSc1ccc(S(=O)(=O)N2CCC(C(=O)NCc3ccncc3)CC2)cc1`, the Potency result was “inactive”. The same measure for `COc1cc(OC)cc(C(=O)NC2CCN(C(=O)N3c4ccccc4Sc4ccccc43)CC2)c1`: 13.1 µM (active); for `COc1ccc(/C=C/C(=O)OCC(=O)Nc2cccc(Oc3ccccc3)c2)c(OC)c1`: “inactive”; for `CN(C)/N=C/c1cn(-c2ccccc2)nc1-c1cccnc1`: “inactive”. Regarding `O=C(COc1ccccc1)Nc1cc2c3c(c1)CC(=O)N3CCC2`, the Potency entry is “inactive”. Consider `Cc1n[nH]c(=O)c2c1nnn2Cc1ccc(F)cc1`, for which the Potency result is “inactive”. As to `COc1ccc(NC(=O)N2CCC(Cc3ccccc3)CC2)cc1`, the Potency entry is “inactive”.

Regarding `Clc1cccc(Cl)c1OCCOCCNCc1ccccc1`, the Potency entry is “inactive”.

`COc1cc(N=Cc2c(O)c3ccccc3oc2=O)c(OC)cc1Cl`: the Potency entry was “inactive”. The same measure for `Cc1[nH]c2ccccc2c1C(=O)CN1CCCC(C)C1` (stereo not given): “inactive”. For `CS(=O)(=O)N(Cc1ccc(Cl)cc1)c1ccc(C(=O)NCCSCc2ccco2)cc1`, the Potency entry was “inactive”. For `Cc1c(CN2CCC(n3nccc3NC(=O)CCc3ccccc3)CC2)cnn1C`, the Potency entry was “inactive”. In the case of `O=c1c([N+](=O)[O-])cccn1Cc1ccc(F)cc1Cl`, the Potency was 0.37 µM (active). The same measure for `Cc1cc([N+](=O)[O-])ccc1NC1CCCC1`: “inactive”. For `CC(=O)c1cccc(NC(=O)C2CCN(C(=O)c3ccccc3Cl)CC2)c1`, the Potency result was “inactive”.

In the case of `CCOc1ccc(N(C)S(=O)(=O)c2cnc[nH]2)cc1`, the Potency result is “inactive”. As to `COc1ccc(O)c(/C=N/N=C/c2cccc([N+](=O)[O-])c2)c1`, the Potency entry is “inactive”. The same measure for `COc1ccc(C(=O)NCCn2nc(C)cc2C)cc1OC1CCN(C(C)=O)CC1`: “inactive”; for `Cc1ccccc1NCC(=O)N/N=C\c1ccc([N+](=O)[O-])s1`: 9.28 µM (active); for `Clc1ccc(CSc2nnc(/C=C/c3ccccc3)o2)c(Cl)c1`: “inactive”. Consider `CC1(C(=O)NNC(=S)NCC2CCCO2)CC1(Cl)Cl` (stereo not given), for which the Potency entry is “inactive”. In the case of `COc1ccc(S(=O)(=O)N2CCOCC2)cc1C(=O)NC1CCCCC1`, the Potency entry was “inactive”. For the molecule `CCN1/C(=C/C(=S)Nc2ccccc2)Sc2ccccc21`, the Potency entry is “inactive”. The same measure for `Cc1ccc(C)c(OCC(=O)NNC(=O)C2CCC2)c1`: “inactive”; for `Cc1ccc2nc(-c3cccc(Br)c3)cc(C(=O)Nn3cnnc3)c2c1`: “inactive”; for `Cc1sc2ncnc(Sc3nc4ccccc4s3)c2c1C`: 1.85 µM (active).

With `COc1cccc(N2C(=O)CC(N3CCc4ccccc4C3)C2=O)c1` (stereo not given), the Potency entry was “inactive”. On to `CCOC(=O)C1=C(c2ccccc2)NC(=S)NC1c1ccc(Cl)cc1` (stereo not given), for which the Potency entry was “inactive”. Turning to `CCN1CCN(C(=O)N(Cc2ccc(Cl)cc2)S(=O)(=O)c2ccc(C)cc2)CC1`, the Potency result is “inactive”. In the case of `CCOc1ccccc1OCC(=O)Nc1ccccc1C(=O)NC1CC1`, the Potency entry is “inactive”.

Take `CCOc1ccc2nc(N(CCCN(C)C)C(=O)c3ccc(C(=O)c4ccccc4)cc3)sc2c1`: the Potency is 10.4 µM (active).

Turning to `O=C(CC1C(=O)NCCN1C(=O)c1ccc([N+](=O)[O-])cc1)Nc1cccc(Cl)c1` (stereo not given), the Potency result is “inactive”. The same measure for `Cn1c(=O)c2c(ncn2CC(=O)N2CCN(c3ccccc3)CC2)n(C)c1=O`: “inactive”.

`CCc1ccc(OC(C)C(=O)Nc2ccc(S(=O)(=O)Nc3cc(C)on3)cc2)cc1` (stereo not given): the Potency result was “inactive”. With `COc1ccc(CCN(C)C(=O)C23CC4CC(CC(Cl)(C4)C2)C3)cc1OC`, the Potency result was “inactive”.

Turning to `COC(=O)c1c(NC(=O)C2CC(C)=C(C)CC2C(=O)O)sc2c1CCCCC2` (stereo not given), the Potency entry is “inactive”. On to `COc1ccccc1CC(=O)NCCc1c[nH]c2ccccc12`, for which the Potency result was “inactive”.

As to `CCOC(=O)C1=C(COC(=O)[C@H](C)NS(=O)(=O)c2ccccc2F)NC(=O)NC1C` (stereo not given in full), the Potency result is “inactive”. As to `Cc1cc(Cl)nc(NC(=O)Nc2cccc(Cl)c2)n1`, the Potency result is “inactive”. Turning to `CCOc1ccc(-n2c(O)c(/C=N/c3ccnn3Cc3ccncc3)c3ccccc3c2=O)cc1`, the Potency entry was “inactive”. Turning to `O=C(NCc1ccccc1)C(c1ccco1)N(C(=O)c1csnn1)c1ccccc1F` (stereo not given), the Potency result was “inactive”. For `COc1cccc(/C=C/C(=O)OCC(=O)N2CCN(c3ccccc3)CC2)c1`, the Potency result is “inactive”. The same measure for `COc1ccc(-n2nc(C(=O)NCC(=O)N3CCC(C(N)=O)CC3)c3ccccc3c2=O)cc1OC`: “inactive”; for `Cc1ccc(S(=O)(=O)N2CCCC(C(=O)N3CCN(C)CC3)C2)cc1` (stereo not given): “inactive”; for `O=C(Cn1nc([N+](=O)[O-])nc1Br)NC1CCCCC1`: 1.47 µM (active).

As to `CC1CCCN(S(=O)(=O)c2ccc(-c3ccc(=O)[nH]n3)o2)C1` (stereo not given), the Potency entry was “inactive”. For the molecule `CCCc1cc(=O)oc2c(C)c(OC(C)C(=O)NCC(O)c3ccccc3)ccc12` (stereo not given), the Potency result is “inactive”.

For the molecule `COCCN1C(=O)N[C@@H](c2ccccc2)C(C(=O)OC)=C1C`, the Potency result was “inactive”. Regarding `CSc1ccccc1C(=O)OCC(=O)N1CCN(C(C)=O)CC1`, the Potency entry was “inactive”. Turning to `CC(NS(=O)(=O)c1ccc(Br)cc1)C(=O)NCC1CCCO1` (stereo not given), the Potency entry is “inactive”. For `Clc1ccc2nc(-c3ccccc3)nc(C(Cl)Cl)c2c1`, the Potency is 10.4 µM (active). In the case of `COCc1ccc(CN2CCC(Oc3ccc(C(=O)NCc4ccccn4)cc3)CC2)o1`, the Potency entry is “inactive”. As for `Cc1ccc(C(CC(=O)O)Nc2nc(N3CCCCC3)nc(N3CCCCC3)n2)cc1` (stereo not given), the Potency entry was “inactive”. Take `O=C(CCC(=O)c1ccccc1)NCc1cccc(C(F)(F)F)c1`: the Potency result is “inactive”. As for `Cc1cc(C(=O)N2CCN(c3ccccn3)CC2)c(C)o1`, the Potency entry was “inactive”.

With `O=C(CSc1nnc2scc(-c3ccc(F)cc3)n12)NCc1ccco1`, the Potency result was “inactive”. As for `Cn1c2cc(B(O)O)sc2c2cnn(Cc3ccccc3F)c(=O)c21`, the Potency was 10.4 µM (active).

`O=C(NC1CCCC1)C(c1ccco1)N(C(=O)c1csnn1)c1ccccc1` (stereo not given): the Potency result is “inactive”. As for `COc1cc(NC(=O)CSC(=S)N2CCCC2)c(OC)cc1Cl`, the Potency entry is “inactive”. For `Cc1ccc(C(=O)CS(C)(=O)=O)cc1`, the Potency result is “inactive”.
